# Hit rate of the full screen: of about 62,000 compounds, about 420 (0.68%) were called active. This is one part of a sample in which actives are shown more often than they occur. Values without a mark were called inactive.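 Rule for the calls: active = inhibition above the mean of all tested compounds plus 3 SD (cut at about 43% in these data); inactive = the rest.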
# Target: 5-hydroxytryptamine receptor 1A (Homo sapiens) (UniProt P08908)
# Assay: blockade of serotonin HTR1A receptor – cell-based, CHO, Ga15 NFAT-bla reporter, primary screen (AID 612);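 note: receptor stimulated by 5-CT agonist at 100 nM near EC80; beta-lactamase reporter measured by ratiometric fluorescence of a cleavable substrate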
# Conditions: CHO 5-HT1a Ga15 NFAT-bla reporter, antagonist mode; at 10 µM; active compounds read high
# 5-hydroxytryptamine receptor 1A (Homo sapiens), sequence (P08908 whole entry, looked up): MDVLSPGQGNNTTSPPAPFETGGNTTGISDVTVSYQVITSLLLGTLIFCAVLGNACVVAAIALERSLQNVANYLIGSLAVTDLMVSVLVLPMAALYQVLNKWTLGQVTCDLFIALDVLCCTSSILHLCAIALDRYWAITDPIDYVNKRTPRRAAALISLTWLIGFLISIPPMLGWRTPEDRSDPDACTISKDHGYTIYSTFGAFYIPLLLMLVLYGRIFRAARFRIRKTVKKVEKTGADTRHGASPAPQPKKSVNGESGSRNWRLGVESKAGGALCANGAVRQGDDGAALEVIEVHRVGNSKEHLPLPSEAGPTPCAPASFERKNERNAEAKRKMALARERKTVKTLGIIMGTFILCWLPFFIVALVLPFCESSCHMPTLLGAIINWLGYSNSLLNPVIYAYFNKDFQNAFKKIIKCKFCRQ
row,Structure (SMILES),inhibition
1,O=C(Nc1ccc(-c2nnc(-c3ccccc3)o2)cc1)C1CCCO1 (centres undefined),9.7%
2,Nc1nonc1-c1nc2ccccc2n1CCC(=O)O,-21.2%
3,CC1CSc2nnc(CCc3ccccc3)n21 (centres undefined),5.7%
4,CCC1C(C#N)=C(SC)NC2=C1C(=O)CC(C)(C)C2 (centres undefined),0.2%
5,COc1ccccc1-n1nnnc1S(=O)(=O)Cc1ccc(Cl)cc1,82.7% (active)
6,C/C(CC(O)(/C=N/O)c1ccccc1)=N\O (centres undefined),7.7%
7,CCCCNC(=O)c1ccccc1NC(=O)c1ccccc1N(C)S(C)(=O)=O,-13.1%
8,O=C(c1cc(-c2cccc(O)c2)on1)N1CCc2ccccc2C1,-4.3%
9,COc1ncnc2sc3c(c12)CCCC3,10.5%
10,CCCCn1c(SCC(=O)N2CCC(C(=O)OCC)CC2)nc2cc(S(N)(=O)=O)ccc21,5.5%
11,Cc1ccc(N2C(=O)c3ccccc3C2(O)c2ncc[nH]2)cc1 (centres undefined),3.5%
12,CN(CCCNC(=O)CN1C(=O)CC(C)(C)S(=O)(=O)c2ccccc21)C1CCCCC1,-7.9%
13,CC(C)COC(=O)c1ccc(NC(=O)C2C3C=CC(C3)C2C(=O)O)cc1 (centres undefined),4.8%
14,O=C(Nc1nsc(-c2ccccc2)n1)c1ccncc1,-6.7%
15,O=C(OCC(O)C(O)COC(=O)c1ccccc1)c1ccccc1 (centres undefined),-11.9%
16,COc1ccc(C)c(Cn2c(-c3nonc3N)nc3ccccc32)c1,38.7%
17,C=CCn1c(SCn2nnc3ccccc3c2=O)nnc1-c1ccc(Cl)cc1,-2.8%
18,COc1ccc(O)c(C=Nc2cc(C)on2)c1,4.6%
19,CCOC(=O)CN1CC23C=CC(O2)C(C(=O)Nc2ccc(F)cc2)C3C1=O (centres undefined),-5.1%
20,O=C(Nc1nnc(-c2ccc(Cl)cc2)o1)c1ccccc1Br,8.9%
21,CCOC(=O)C1CCN(Cc2coc3ccc(Cl)cc3c2=O)CC1,5%
22,CN1CCN(C(=O)C2C3C=CC(C3)C2C(=O)O)CC1 (centres undefined),-4%
23,COc1ccc(OC)c(S(=O)(=O)N(C)CC(=O)N2CCN(c3ccccc3)CC2)c1,-11.1%
24,Cc1ccc(-c2noc(CCC(=O)Nc3ccccc3N3CCN(C)CC3)n2)cc1,5.2%
25,Cc1cnc(NC(=O)CSc2nnc(-c3ccc(Cl)cc3Cl)n2N)s1,-1.4%

row,Structure (SMILES),inhibition
1,O=C(C1=C(O)C(=O)N(c2ncccn2)C1c1cccs1)c1ccco1 (centres undefined),11.8%
2,COc1ccccc1N1CCN(Cc2nnnn2CCc2ccccc2)CC1,5.1%
3,CCOc1cc(/C=N/n2cnnc2)c(Br)cc1O,-8.1%
4,CCOc1cc(-c2noc(CCC(=O)N3CCOCC3)n2)ccc1OC,-10.7%
5,O=S(=O)(NCc1ccccc1Cl)c1cnc[nH]1,-4.7%
6,CCN1CCN(Cc2c(O)ccc3c(=O)c(-c4ccc(OC)c(OC)c4)c(C(F)(F)F)oc23)CC1,4.3%
7,COc1ccc2c(c1)CCc1c(C(=O)N3CCc4ccccc4C3)noc1-2,-3.2%
8,Cn1c(C(=O)NCCc2ccsc2)cc2c(=O)n(C)c3ccccc3c21,-3.6%
9,COC(=O)Cc1c(C)c2ccc(OCC(=O)NCc3ccc4c(c3)OCO4)cc2oc1=O,12.5%
10,CCOC(=O)Cn1c2c(c(-c3ccccc3OC)cc1=O)CCCC2,17.8%
11,CC(C)c1ccc(-c2nn[nH]n2)cc1,-0.6%
12,COc1ccccc1N1CCN(C(=O)CN(Cc2ccc(Cl)cc2)S(C)(=O)=O)CC1,17.7%
13,COc1ccc(CNC(=O)C2CCN(S(=O)(=O)N3CCOCC3)CC2)cc1,5.7%
14,Cc1ccc(C2(c3ccc(C)cc3)NC(=O)N(Cc3c(C)noc3C)C2=O)cc1,1.9%
15,COCCNC(=O)Cn1cc2c(n1)CCCCC2,-1.6%
16,c1ccc(-n2ncc3c2ncn2c(C4CCCCC4)nnc32)cc1,-3.1%
17,O=C(CCCn1c(SCC(=O)c2ccc(F)cc2)nc2ccccc2c1=O)NCc1ccco1,7.8%
18,c1csc(CN2CCN(Cc3cccs3)C2c2cccs2)c1,78.7% (active)
19,O=C(O)CCN1C(=O)CC2(CCCCC2)C1=O,6.3%
20,CN1C(=O)CC(N2CCN(c3ccccn3)CC2)C1=O (centres undefined),-2.2%
21,COc1cc2[nH]c(=S)n(CCN3CCCCC3C)c(=O)c2cc1OC (centres undefined),2.5%
22,O=S(=O)(c1ccc(Sc2nnc3ccccn23)nc1)N1CCOCC1,-7.8%
23,COc1ccc(N2C(=O)C3CCCN3C2c2cccs2)cc1 (centres undefined),19.9%
24,COc1ccc(C(CNC(=O)c2cccnc2SC)N2CCOCC2)cc1 (centres undefined),5.3%
25,CCOc1ccccc1C1NC(=O)NC(C)=C1C(=O)OCc1ccco1 (centres undefined),-4.6%

row,Structure (SMILES),inhibition
1,CC(C)NS(=O)(=O)c1ccc(CCC(=O)N2CCOCC2)cc1,-10.5%
2,CC1Cc2ccccc2N1C(=O)CSc1nnc(-c2ccc(S(=O)(=O)N3CCCCC3)cc2)o1 (centres undefined),1.4%
3,O=C(CCc1ccccc1)Nc1cccc(-c2nnc(-c3ccco3)o2)c1,10%
4,COc1ccc(NC(C)=O)cc1NC(=O)CN1CCN(c2ccccn2)CC1,-0.2%
5,COc1cc(C2C(C(=O)c3ccc(C)o3)=C(O)C(=O)N2CCc2ccccc2)ccc1O (centres undefined),-1.1%
6,CCC(C)NC(=O)N[C@@H](CCSC)C(=O)O (some centres undefined),-11.6%
7,CN(C)/C=C1\C=C(c2ccccc2)OC1=O,-8.2%
8,CCCC(=O)NC(C)C(c1cccs1)N1CCN(c2ccccc2)CC1 (centres undefined),16.9%
9,O=C(O)CC(Cn1cnnn1)c1ccccc1 (centres undefined),0.4%
10,CC(c1cccnc1)N(CCN(C)C)C(=O)Nc1ccc(Cl)c(Cl)c1 (centres undefined),3.9%
11,CCOCCCN1C(=O)CN(C2CCCCC2)C(=O)C1c1ccc(OCC)c(OC)c1 (centres undefined),4.5%
12,Cc1c(C(=O)NCCN2CCOCC2)sc2nc(-c3ccc(F)cc3)cn12,-8%
13,CCCC(=O)Nc1c(O)c2ccccc2[nH]c1=O,0.3%
14,CN1CCN(CC(=O)C23CC4CC(CC(C4)C2)C3)CC1,4.4%
15,Cc1ccc(C)c(NC(=O)C2CC(=O)N(C(C)C)C2)c1 (centres undefined),-1.5%
16,CCCc1nc(SCC(=O)Nc2ccccc2OC)c2c(=O)n(C)c(=O)n(C)c2n1,10.8%
17,COc1ccc(CCN(C)CCN2C(=O)c3ccccc3C2=O)cc1OC,-14.2%
18,O=S(=O)(NCc1ccccn1)c1ccc(F)cc1,-4.1%
19,Cc1ccnc(SCCn2c(Br)nc3c2c(=O)[nH]c(=O)n3C)n1,-4.8%
20,CC1CCN(c2oc(-c3ccccc3F)nc2C#N)CC1,13.1%
21,CCOc1cc(CN2CCN(C(=O)CC(C)C)CC2)ccc1OC,-2.9%
22,O=C(NCCN1CCOCC1)c1ccc2c(c1)ncn2C1CCCC1,-8%
23,COc1ccc(-c2cc(C(F)(F)F)nc(S(C)(=O)=O)n2)cc1OC,78.1% (active)
24,COc1ccc(OC)c(C(c2nnnn2C(C)(C)C)N2CCc3ccccc3C2)c1 (centres undefined),48.2% (active)
25,c1csc(-c2nc(-c3ccncc3)no2)c1,-12.8%

row,Structure (SMILES),inhibition
1,CC(=O)c1ccc(Oc2cc(C)nc(-n3nc(C)cc3C)n2)cc1,45.2% (active)
2,O=C(Cn1cnc2c(nnn2Cc2ccc(F)cc2)c1=O)NCc1ccc2c(c1)OCO2,2%
3,N#Cc1ccc(COC(=O)Cn2nnc(-c3ccccc3)n2)cc1,7.6%
4,COc1cc(Cl)c(S(=O)(=O)n2cnc(C)c2)cc1Cl,-7.5%
5,CCOc1ccc2[nH]c(=O)c(C(c3nnnn3CCOC)N3CCOCC3)cc2c1 (centres undefined),-1.9%
6,Cc1ccc(N2C(=O)CC(NCc3ccc4c(c3)OCO4)C2=O)cc1Cl (centres undefined),-4.3%
7,COc1ccc(C(C(O)C(=O)c2c[nH]c3ccccc23)N2CCN(c3ccccc3)CC2)cc1 (centres undefined),43.9% (active)
8,O=C(C1CC1)N1CCN=C1SCc1ccc(Cl)cc1,13%
9,O=C(O)c1cscn1,-20.4%
10,CCn1c(CSc2nncn2-c2ccc(OC)cc2)nc2cc(S(=O)(=O)N(C)C)ccc21,0.4%
11,COc1ccccc1-n1cnc2cc(NS(=O)(=O)c3ccccc3)ccc21,26.7%
12,S=C1SCN(CCN2CCOCC2)CN1Cc1ccccc1,-2.1%
13,Nc1nonc1-c1nc2ccccc2n1Cc1ccc(F)cc1,48% (active)
14,O=C(CSc1nnc2ccccn12)c1ccccc1,3.3%
15,CC(C)CCNC(=O)CN(C(=O)Cn1nnc(-c2ccc(F)cc2)n1)C1CCCC1,9.5%
16,O=C(COc1ccc(S(=O)(=O)NCCc2ccccc2)cc1)N1CCCC1,-0.2%
17,COc1ccc(N2CCN(C3CC(=O)N(c4ccc5c(c4)OCCO5)C3=O)CC2)cc1 (centres undefined),-12.3%
18,Cc1ccc2c(C(=O)CN3CCCC3)c(C)[nH]c2c1,14.4%
19,COc1ccccc1-n1cnc2cc(C(=O)NCC3CCCO3)ccc21 (centres undefined),10.8%
20,CCn1c(=O)cc(OCC(=O)NCCCN2CCN(c3cccc(Cl)c3)CC2)c2ccccc21,50.4% (active)
21,COc1ccc(-c2nnco2)cc1OC,2%
22,Cc1ccc(C(=O)Nc2nnc(-c3cccs3)s2)cc1C,-13.8%
23,Cc1ccc(NC(=O)Cn2nc(C)c3ccccc3c2=O)c(C)c1,2.8%
24,Cc1noc(C)c1S(=O)(=O)N(CC(=O)Nc1ccc2c(c1)OCCO2)c1ccc(C(C)C)cc1,2%
